Source: PubChem BioAssay
A selection: hits, their analogues and other compounds. The true share with any hit is near 2%.
aSyn rescue: alpha-synuclein toxicity inhibition in yeast | Yeast expressing alpha-synuclein, growth rescue, BacTiter-Glo, 24 h | Potency, µM (series often up to 46.1 µM), without a hit: at the highest dose growth rescue (activation), usual class: activators | 370,000 compounds, 0.14% hits; note: % of control where 0% means no effect; nearly all actives have a fitted effect of over 65% in size
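Rescue of yeast growth: cells expressing toxic alpha-synuclein, induced in galactose at OD600 0.02, incubated with compound 24 h at 30 C. ATP luminescence quantified growth; inhibitors of toxicity appear as activators.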
Rango-impB inh: inhibitors of Rango-importin beta complex formation. Rango CFP/YFP FRET sensor + importin beta, 45 min. Potency, µM (series often up to 92.2 µM), inactives show at the top dose inhibition of complex formation. 340,000 compounds, 0.031% hits; calls by dose curve;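 note: 0% = DMSO wells and 100% = buffer wells lacking importin beta; nearly all actives have a fitted effect of over 15% in size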
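FRET biosensor (snurportin 1 IBB flanked by EYFP and cerulean), 50 nM, with compound 5 min, then 0.125 microM importin beta in PBS, 1 mM DTT, 0.02% Tween-20, 0.1% BSA. CFP/YFP ratio read after 45 min at room temperature; pre-read flags interference.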
S-ASM inh: blocks human secretory acid sphingomyelinase. 340,000 compounds, 0.006% hits. P17405. placental ASM, HMU-PC fluorogenic substrate, 60 min. Potency, µM (titrated, usually from 57.5 µM), for the others: top-dose activity change, negative = inhibition, usual class: inhibitors. AID 504937
Target sequence (P17405 47-631 limits assumed): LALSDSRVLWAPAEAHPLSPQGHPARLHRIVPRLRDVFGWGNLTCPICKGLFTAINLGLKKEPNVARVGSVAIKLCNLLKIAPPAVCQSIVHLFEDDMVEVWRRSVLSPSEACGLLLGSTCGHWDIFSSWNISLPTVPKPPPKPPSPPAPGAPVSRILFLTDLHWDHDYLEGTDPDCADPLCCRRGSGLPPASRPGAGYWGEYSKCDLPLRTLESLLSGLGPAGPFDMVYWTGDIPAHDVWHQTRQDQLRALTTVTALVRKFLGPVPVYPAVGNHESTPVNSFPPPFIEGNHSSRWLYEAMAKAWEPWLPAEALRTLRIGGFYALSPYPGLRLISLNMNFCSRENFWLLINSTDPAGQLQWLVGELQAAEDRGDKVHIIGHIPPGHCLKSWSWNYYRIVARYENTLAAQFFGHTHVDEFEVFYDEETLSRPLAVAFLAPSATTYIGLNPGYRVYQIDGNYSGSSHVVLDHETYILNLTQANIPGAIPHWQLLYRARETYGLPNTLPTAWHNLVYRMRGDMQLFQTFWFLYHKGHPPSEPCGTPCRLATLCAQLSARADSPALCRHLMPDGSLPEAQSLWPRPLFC
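Fluorescence read-out (Ex 386 nm, Em 447 nm) after stopping the reaction at pH 10. Enzyme: ASM from human placenta; substrate HMU-PC0, 9 uM final; 60 min, 37 °C. Compound preincubation 10 min, ambient temperature.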
Abeta rescue: compounds reversing amyloid beta toxicity in yeast. yeast expressing A-beta42, growth rescue, OD600, 48 h; response scale: 0% DMSO, 100% iron-clioquinol control. Potency, µM (titrated, usually from 46.1 µM), most hits filed as activators. 410,000 compounds, 0.063% hits. AID 1347071; note: nearly all actives have a fitted effect of over 55% in size
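Yeast growth medium received pinned compounds, then yeast cells expressing toxic A-beta were added; plates incubated at 30 C for 48 hr. Growth read as absorbance at 600 nm, normalized to DMSO and equimolar FeCl3 plus clioquinol controls.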
Rango release inh: inhibitors of RanGTP-induced Rango-importin beta complex dissociation; O95149+P62826; Biochemical FRET Rango-importin beta, RanGTP-induced dissociation; Potency, µM (series often up to 46.1 µM), without a hit: top-dose activity change, negative = inhibition; 340,000 compounds, 0.071% hits; calls by dose curve; note: % of control where 0% means no effect; nearly all actives have a fitted effect of over 45% in size
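Compounds preincubate 5 min with complex of recombinant Rango and importin beta in PBS with 1 mM DTT. Ran (0.6 uM) loaded with 2 mM GTP plus 0.2 uM RCC1 starts dissociation; FRET is recorded 45 min later.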
TDP-43 yeast inh: rescues yeast growth from TDP-43 toxicity. TDP-43 expressing yeast growth rescue, BacTiter-Glo, 24 h. Potency, µM (highest dose often 46.1 µM), inactives show at the highest dose growth rescue (activation), actives largely listed as activators. 410,000 compounds, 1.8% hits; note: % of control where 0% means no effect; nearly all actives have a fitted effect of over 50% in size
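Yeast expressing TDP-43 (pregrown in raffinose, seeded at OD600=0.02 in galactose medium) exposed to compounds 24 hr at 30 deg C. Growth read by BacTiter-Glo luminescence; rescue of toxicity appears as increased signal.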
Active calls of the source: *; [ ] = remark or other dose. Unless noted, calls come from the whole dose curve; as a rule, active = well fitted curve in the direction sought with a large enough effect; inconclusive = small, poorly fitted or top-dose-only effect, or another doubt; inactive = no such curve, though single readings can be large; an effect the other way counts as inactive or inconclusive. Potency is the fitted concentration of half-maximal effect.

`O=C(C[n+]1cccc(Cl)c1)c1ccc(F)cc1` gave aSyn rescue 8.1%.
`O=c1c2ccccc2nnn1Cc1cccc2ccccc12` gave aSyn rescue -1.1%, Rango-impB inh 4.5%, S-ASM inh -10.2%, Abeta rescue inconclusive, Rango release inh -1.9% and TDP-43 yeast inh 12.6µM*.
Screening O=C(c1ccc(-c2ccc([N+](=O)[O-])cc2)o1)N1CCCCCCC1 returned aSyn rescue -80.3%, Rango-impB inh -4.0%, S-ASM inh -10.4%, Abeta rescue inactive, Rango release inh 1.2% and TDP-43 yeast inh -90.2%.
For Cc1ccc(NC(=O)c2cn3c4c(ccc(Cl)c4c2=O)OC(C)C3)c(C)c1 (stereo not given) the results were Abeta rescue inactive and TDP-43 yeast inh 11.2%.
`Cc1ccc(C2=CC(c3ccccc3)n3ncnc3N2)c(C)c1` (stereo not given) gave aSyn rescue 9.9%, Rango-impB inh -4.0%, S-ASM inh 58.2%, Abeta rescue inconclusive, Rango release inh -15.8% and TDP-43 yeast inh inconclusive.
`Cc1cc2n(n1)C(c1ccsc1)Nc1ccccc1-2` (stereo not given) gave aSyn rescue -20.0%, Rango-impB inh inconclusive, S-ASM inh -0.4%, Abeta rescue inactive, Rango release inh -11.8% and TDP-43 yeast inh 8.91µM*.
Screening Cc1ccc(-n2c(C)cc(C(=O)CSc3nncs3)c2C)cc1 returned aSyn rescue -19.6%, Rango-impB inh -2.1%, S-ASM inh 0.2%, Abeta rescue inactive, Rango release inh -4.7% and TDP-43 yeast inh 22.4µM*.
Cc1ccc(Cn2c(C)c3cnn(CC(=O)N4CCN(c5ccc(F)cc5)CC4)c(=O)c3c2C)cc1 was read as Abeta rescue inactive and TDP-43 yeast inh 15.8µM*.
Cc1nn2c(-c3ccc(Cl)cc3Cl)nnc2s1 was read as aSyn rescue -5.1%, Rango-impB inh -0.1%, S-ASM inh 1.2%, Abeta rescue inactive, Rango release inh 0.1% and TDP-43 yeast inh 12.2%.
Screening N#Cc1ccc(C(=O)NC(=S)NC2CCCCC2)cc1 returned aSyn rescue -8.7%, Rango-impB inh -0.1%, S-ASM inh -2.2%, Abeta rescue inconclusive, Rango release inh -6.4% and TDP-43 yeast inh 22.4µM*.
`COC(=O)C1CCN(C(c2ccccc2Cl)c2sc3nc(-c4ccco4)nn3c2O)CC1` (stereo not given) gave Abeta rescue inactive and TDP-43 yeast inh 20.4%.
Screening CC(C)(C)c1ccc(S(=O)(=O)NC(=O)C2(C)CCN2C(=O)c2cccc3ccccc23)cc1 (stereo not given) returned aSyn rescue -6.4%, Abeta rescue inactive and TDP-43 yeast inh 20µM*.
Screening COc1ccc(/C(N)=N/OC(=O)C2CCCCC2)cc1 returned aSyn rescue -9.6%, Rango-impB inh -0.1%, S-ASM inh 0.2%, Abeta rescue inactive, Rango release inh 9.9% and TDP-43 yeast inh 15.8µM*.
For CCOc1ccc(C2=CC(=O)C[C@H](c3ccc(OC)cc3)C2)cc1 the results were aSyn rescue 12.4%, Rango-impB inh 0.1%, S-ASM inh -16.2%, Abeta rescue inactive, Rango release inh -12.5% and TDP-43 yeast inh 12.6µM*.
COc1cccc(CN2CCN(C(=O)c3oc4c(F)cccc4c3C)CC2=O)c1 was read as aSyn rescue 1.5%, Rango-impB inh 1.8%, S-ASM inh 2.7%, Abeta rescue inactive, Rango release inh -16.2% and TDP-43 yeast inh 20µM*.
Screening Cc1ccc(Nc2cc(C(=O)NC3CCCC3)c3ccccc3n2)cc1C returned Abeta rescue inactive and TDP-43 yeast inh 22.0%.
